Assay outcomes: PubChem, several laboratories
M1 antagonist: antagonists of rat M1 muscarinic receptor; Muscarinic acetylcholine receptor M1 (Rattus norvegicus), P08482; B-score at 10 µM; CHO-M1 cells, Fluo-4 calcium, ACh EC80 antagonist mode; active compounds read low; AID 628, 2007; 64,000 tested, 3.4% active;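 active means calcium fluorescence response, raw or row-and-column corrected B-score, differing from the plate sample mean either way at a set confidence level, mostly lower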
M1 agonist: M1 muscarinic receptor agonists, primary screen, CHO-M1 cells, Fluo-4 calcium, agonist mode. 64,000 tested, 3% active. Fluo-4 calcium fluorescence; active compounds read high. B-score at 10 µM. Muscarinic acetylcholine receptor M1. AID 626, 2007;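 active means fluorescence rise, raw or as B-score row- and column-corrected plate score, outside the 99.7% band of its plate's samples, either direction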
D1 allo mod: D1 CRE-luciferase signal change, two-sided – cell-based, HEK293 D1, dopamine EC30, D1 allosteric modulator project, primary screen | D(1A) dopamine receptor (Homo sapiens), P21728 | dopamine EC30 potentiation; actives deviate in either direction | B-score at 10 µM | 58,000 tested, 5.9% active;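 active means luminescence count or its row- and column-corrected plate score outside the 99.7% band of the plate's sample wells, on either side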
hDAT+cocaine: changed hDAT dopamine uptake under cocaine IC80, either direction, primary screen, cocaine antagonist project, cell-based, LLC-PK1 hDAT, [14C]-dopamine uptake, MLSMR | B-score at 10 µM | 110,000 tested, 1.3% active | LLC-PK1 hDAT cells, [14C]-dopamine uptake with cocaine IC80; actives deviate in either direction | Sodium-dependent dopamine transporter (Homo sapiens), Q01959 | AID 449768, 2010;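 active means Z score or B-score, a plate-position-corrected score, falls beyond the plate's 99.7% confidence bounds, in either direction; inactive means both scores lie inside the 99.7% bounds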;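 further: scored against the spread of the other compound wells on the same plate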
FXIIa inh mix: human factor XIIa inhibitors, primary screen, biochemical, pooled compound mixtures, fluorogenic substrate; Coagulation factor XII (Homo sapiens), P00748; purified FXIIa; inhibition, % at 5 µM; 62,000 tested, 0.2% active;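 further: 0% = enzyme without compound and 100% = no enzyme blank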
FXIa mix inh: FXIa protease inhibitors in compound pools, primary screen, biochemical, 10-compound mixtures; purified FXIa, fluorogenic substrate, pooled mixtures; inhibition, % at 5 µM; 62,000 tested, 0.19% active; Coagulation factor XI (Homo sapiens), P03951;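 further: each value is inhibition by a whole ten-compound pool holding the compound; 0% = enzyme with no mixture and 100% = wells lacking enzyme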
Target sequence (P03951 19-387 limits assumed): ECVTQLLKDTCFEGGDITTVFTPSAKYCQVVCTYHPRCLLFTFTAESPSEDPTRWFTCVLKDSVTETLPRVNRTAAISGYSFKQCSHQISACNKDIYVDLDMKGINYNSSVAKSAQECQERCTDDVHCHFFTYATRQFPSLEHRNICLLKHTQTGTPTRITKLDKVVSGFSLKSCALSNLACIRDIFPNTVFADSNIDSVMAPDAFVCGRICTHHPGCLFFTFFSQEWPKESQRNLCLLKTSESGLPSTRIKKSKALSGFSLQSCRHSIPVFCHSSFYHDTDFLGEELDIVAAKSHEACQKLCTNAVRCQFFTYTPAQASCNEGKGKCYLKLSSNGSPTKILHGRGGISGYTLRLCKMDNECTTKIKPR
Target sequence (P03951 388-625 limits assumed): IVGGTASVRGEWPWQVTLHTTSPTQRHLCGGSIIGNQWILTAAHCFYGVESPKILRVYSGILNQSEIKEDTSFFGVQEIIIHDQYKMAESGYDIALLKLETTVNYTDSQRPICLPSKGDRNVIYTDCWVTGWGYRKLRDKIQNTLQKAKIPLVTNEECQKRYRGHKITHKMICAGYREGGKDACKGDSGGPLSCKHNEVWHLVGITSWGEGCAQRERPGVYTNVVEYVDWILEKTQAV
M1 agonist conf: rat M1 muscarinic receptor agonists, confirmation, CHO-M1 cells, Fluo-4 calcium, duplicate retest; AID 1488, 2009; Fluo-4 calcium fluorescence, agonist mode; actives lie on both sides; shares compounds with M1 agonist; fluorescence change (max-min) at 10 µM; 1,700 tested, 19% active;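 active means fluorescence change differs from the solvent-only DMSO control mean at a set confidence level in both duplicate runs; inconclusive means differs from solvent-only control mean in just one of two runs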;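 further: an EC20 dose of acetylcholine follows compound addition during the same imaging run; raw fluorescence intensity difference in instrument units with no normalization to controls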
M4 ag counter: agonist activity at rat M4 receptor, confirmation, counter-screen for M1 allosteric modulator project, cell-based, agonist mode. CHO M4/Gqi5 cells, Fluo-4 calcium fluorescence; actives lie on both sides. fluorescence change (max-min) at 10 µM. 1,700 tested, 9% active. AID 1741, 2009. shares compounds with M1 agonist;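 active means fluorescence change differing from the plate's solvent-only control wells at 99.7% confidence in both duplicates, whether higher or lower; inconclusive means differs from solvent controls in only one of two duplicates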
M1 antag conf: rat M1 muscarinic receptor antagonists, confirmation, CHO cells, Fluo-4 calcium, duplicate; shares compounds with M1 antagonist; ACh EC80 antagonism; active compounds read low; calcium response (max-min fluorescence) at 10 µM; 1,700 tested, 43% active;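 active means calcium response below the same-plate mean of wells given acetylcholine alone at its 80%-effect dose, minus 3 SD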;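 further: raw fluorescence intensity difference in arbitrary instrument units and not normalized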
mGluR4 antag: human mGluR4 response to M1 antagonist hits, M1 allosteric modulator project, cell-based, antagonist mode, secondary assay 1; CHO-mGluR4 calcium flux, Fluo-4 fluorescence, glutamate EC80; active compounds read low; 1,700 tested, 0.9% active; shares compounds with M1 antagonist; fluorescence response (max-min) at 10 µM;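 active means fluorescence response below the plate's average for near-maximal glutamate wells, less 3 SD of those wells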;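 further: raw unnormalized fluorescence span taken in the window right after glutamate addition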
* hit, by the source's call; ? = inconclusive; · = not tested or not shown. A selection: hits, their analogues and other compounds. The true share with any hit is near 7.4%. Unless noted, no stated cut-off is given here; in the data, active means inhibition above about 20% (passing the limit was not always enough); inactive means the rest.

SMILES | M1 antagonist | M1 agonist | D1 allo mod | hDAT+cocaine | FXIIa inh mix | FXIa mix inh | M1 agonist conf | M4 ag counter | others
Cn1c(=O)c2c(nc(NCc3ccccc3)n2C)n(C)c1=O | -0.47 | -0.019 | 2.3 | -0.14 | -1 | 0 | · | ·
COc1ccccc1N1CCN(Cc2ccc(OC)c(OC)c2OC)CC1 | -6.3* | -2.6* | 0.045 | -0.21 | 7 | 0 | -16 | -36 | M1 antag conf=601;mGluR4 antag=197
COc1cc(OC)c(-c2nnc(-c3ccc(OC)c(OC)c3OC)o2)cc1OC | -0.34 | 4.5* | -0.67 | 1.8 | -6 | -6 | -30* | -60
CCCc1nc(SCc2ccccn2)c2c(=O)n(C)c(=O)n(C)c2n1 | -1.4* | -1.1 | · | 0.43 | 6 | 6 | · | · | M1 antag conf=405*;mGluR4 antag=204
O=C(CCN1CCc2ccccc21)c1ccc2c(c1)OCCO2 | 0.15 | -0.94 | · | -0.4 | 7 | 6 | · | ·
CCN1CCN(Cc2coc3ccc(C)cc3c2=O)CC1 | -0.26 | 0.012 | -0.13 | 1.3 | 9 | 3 | · | ·
Cc1cc(C)c2c3c(c(-c4ccccc4)n2n1)c(=O)n(C)c(=O)n3C | -0.27 | 0.74 | 5.6* | · | -19 | -4 | · | ·
CC(C)C(OC(=O)c1ccco1)C(=O)NC1CCCCC1 (configuration not stated) | 0.25 | 2.2* | -0.74 | 0.88 | 6 | 7 | -17 | -45
Cc1ccc(SC/C(O)=C(\C#N)c2nc3ccccc3s2)cc1 | -2.4 | 3.3* | -1.6 | -0.26 | 5 | 0 | -3.5 | 13
N#Cc1sc2nc(-c3ccccc3)cc(-c3ccco3)c2c1N | 0.78 | 15* | 2.3 | -0.67 | -2 | -23 | 24 | -11
CNC(=O)C1C2C=CC3(O2)C1C(=O)N(C1CC1)C3C(=O)NCc1ccc(OC)cc1 (configuration not stated) | -2.1* | -0.57 | -0.0055 | -0.13 | -3 | 16 | · | · | M1 antag conf=679;mGluR4 antag=243
O=C(Nc1cccc(NC(=O)c2ccc(-c3cccc(Br)c3)o2)c1)c1ccco1 | -1.8 | 7.8* | -3.4* | 1.4 | 6 | 16 | ? | -74
O=C(c1ccc([N+](=O)[O-])cc1)N(Cc1ccc(Cl)cc1Cl)N1C(=O)CCCC1=O | · | · | · | -0.032 | · | · | · | ·
O=C(C1CCCN(S(=O)(=O)c2cccc3nsnc23)C1)N1CCN(c2ccccn2)CC1 (configuration not stated) | -1.4 | 3.1* | -0.036 | 0.19 | 2 | 6 | -7.6 | -20
CCc1ccc(N2CC(C(=O)OCC(=O)NC3CCS(=O)(=O)C3)CC2=O)cc1 (configuration not stated) | 1.1 | 0.94 | -1.1 | 0.6 | 12 | 0 | · | ·
CC(C)c1cc(CN2CCN(CCC#N)CC2)cc(C(C)C)c1O | -0.12 | 27* | 0.44 | -1.2 | -11 | -4 | 14 | -33
O=C1c2cccc3c([N+](=O)[O-])ccc(c23)C(=O)N1c1ccccn1 | · | · | · | -0.35 | · | · | · | ·
Cc1ccc(C(=O)N/N=C\c2ccc[nH]2)cc1[N+](=O)[O-] | · | · | · | -0.39 | · | · | · | ·
COc1ccc2c(CC(=O)Nc3c(C)n(C)n(-c4ccccc4)c3=O)coc2c1 | · | · | · | -0.21 | · | · | · | ·
CN1CCN(c2nc(NCCOC34CC5CC(CC(C5)C3)C4)nc(OCC(F)(F)F)n2)CC1 | -6.2* | -1.1 | -0.3 | 0.58 | -2 | 2 | · | · | M1 antag conf=484*;mGluR4 antag=190
O=C(c1cn(-c2ccccc2)nc1-c1ccc(Cl)s1)N1CCOCC1 | -0.25 | 7.7* | 0.39 | 1.2 | 4 | 14 | -27 | -26
CC(C)C(c1nnnn1C1CCCCC1)N1CCN(c2ncccn2)CC1 (configuration not stated) | 0.064 | 4.4* | -0.61 | 0.54 | 5 | -1 | -14 | -33
O=C1CC(SCCO)C(=O)N1c1ccc(Oc2ccccc2)cc1 (configuration not stated) | -2.7* | 0.02 | -0.73 | -0.12 | 11 | 7 | · | · | M1 antag conf=597;mGluR4 antag=252
CCOCCCNc1ncc2c(n1)CC(c1ccc(C)cc1)CC2=O (configuration not stated) | -0.15 | 0.21 | -0.035 | -0.2 | 13 | -46 | · | ·
COC(=O)COc1ccc(S(=O)(=O)NCc2ccncc2)cc1 | -2* | 2.7* | -2.4 | 0.36 | 8 | 14 | -18 | ?
COc1ccc(-c2nc(CSCC(=O)NC3CCCc4ccccc43)c(C)o2)cc1OC (configuration not stated) | · | · | · | 1.9 | · | · | · | ·
CCn1cc2c(c1-c1cccc(C)c1)c(=O)n(C)c(=O)n2C | -0.32 | 0.33 | · | -0.48 | 10 | 2 | · | ·
CC1CCCN(C/C(O)=C(\C#N)c2nc3ccccc3[nH]2)C1 (configuration not stated) | -4.2* | 5.4* | 0.04 | -1.5 | 4 | 4 | ? | -28
CC(O)/C=C/C1OC(=O)CC1Nc1ccc(C=O)cc1 (configuration not stated) | · | · | · | 0.85 | · | · | · | ·
O=C(O)c1cccnc1 | · | · | · | 0.017 | · | · | · | ·
